Assay results: PubChem BioAssay (EPA / NIEHS)
The source made the active and inactive calls. How the source made its calls: active means hit-call score of the fitted dose curve at least 0.9, where 1 is the maximum; inactive means score below 0.9.

Biological target: Hypoxia-inducible factor 1-alpha (Homo sapiens) (UniProt Q16665)
Test: ATG_HIF1a_CIS: Attagene CIS-FACTORIAL HepG2 Assay for human Hypoxia Inducible Factor 1 (HIF1A) (AID 2282951)
Settings: HepG2 Attagene cis-factorial HIF1a reporter transcription; actives raise or lower the signal
Protocol: ATG_CIS is a cell-based, multiplexed-readout assay that uses HepG2, a human liver cell line, with measurements taken at 24 hours after chemical dosing in a 24-well plate.ATG_HIF1a_CIS is one of 52 assay component(s) measured or calculated from the ATG_CIS assay. It is designed to make measurements of mRNA induction, a form of inducible reporter, as detected with fluorescence intensity signals by Reverse transcription polymerase chain reaction (RT-PCR) and Capillary electrophoresis technology.Data from the assay component ATG_HIF1a_CIS was analyzed into 1 assay endpoint. This assay endpoint, ATG_HIF1a_CIS, was analyzed with bidirectional fitting relative to DMSO as the negative control and baseline of activity. Using a type of inducible reporter, measures of mRNA for gain or loss-of-signal activity can be used to understand the reporter gene at the transcription factor-level as they relate to the gene HIF1A. Furthermore, this assay endpoint can be referred to as a primary readout, because this assay has produced multiple assay endpoints where this one serves a reporter gene function. To generalize the intended target to other relatable targets, this assay endpoint is annotated to the dna binding intended target family, where the subfamily is basic helix-loop-helix protein.
Human liver HepG2 cells are transiently transfected with multiple reporter transcription units (MRTUs) in 6-well plates using FuGene 6 reagent (Roche; 3 ml FuGene/1 mg DNA). The MRTU constructs are regulated by a cis-regulating element (promoter). […] A major difference between the CIS and TRANS system is that in CIS activities of endogenous TFs are measured, whereas the TRANS assay evaluates changes in activities of exogenous, chimeric NR-Gal4 proteins. […] At the end of 24 hour incubation, total RNA was isolated using TriZol reagent (Invitrogen). The isolated RNA is then reverse-transcribed using oligo(dT) primer and Mo-MLV reverse transcriptase (Invitrogen) with DNAse I (Ambion) treatment for 30 min. The one-tenth of the produced cDNA was amplified by PCR using Taq DNA polymerase (Invitrogen) and two reporter sequence-specific primers. The PCR products were fluorescently labeled by primer extension with 6-arboxyfluorescein (6-FAM) 5'-labeled reporter sequence-specific primer (2 min at 95 C, 20 s at 68 C and 10 min at 72 C) and these products were digested with 5U of HpaI (New England Biolabs) for 2h at 37 C. The fragments were purified using Qiaquick PCR columns (Qiagen), analyzed on an ABI 3130xL genetic analyzer (Applied Biosystems) with peak positions identified by using a set of X-rhodamine (ROX)-labeled MapMarker1000 molecular weight standards (BioVentures). The raw capillary electrophoresis data was processed using Attagraph software (Attagene).

Chain of Hypoxia-inducible factor 1-alpha (Homo sapiens) (Q16665 whole entry, looked up): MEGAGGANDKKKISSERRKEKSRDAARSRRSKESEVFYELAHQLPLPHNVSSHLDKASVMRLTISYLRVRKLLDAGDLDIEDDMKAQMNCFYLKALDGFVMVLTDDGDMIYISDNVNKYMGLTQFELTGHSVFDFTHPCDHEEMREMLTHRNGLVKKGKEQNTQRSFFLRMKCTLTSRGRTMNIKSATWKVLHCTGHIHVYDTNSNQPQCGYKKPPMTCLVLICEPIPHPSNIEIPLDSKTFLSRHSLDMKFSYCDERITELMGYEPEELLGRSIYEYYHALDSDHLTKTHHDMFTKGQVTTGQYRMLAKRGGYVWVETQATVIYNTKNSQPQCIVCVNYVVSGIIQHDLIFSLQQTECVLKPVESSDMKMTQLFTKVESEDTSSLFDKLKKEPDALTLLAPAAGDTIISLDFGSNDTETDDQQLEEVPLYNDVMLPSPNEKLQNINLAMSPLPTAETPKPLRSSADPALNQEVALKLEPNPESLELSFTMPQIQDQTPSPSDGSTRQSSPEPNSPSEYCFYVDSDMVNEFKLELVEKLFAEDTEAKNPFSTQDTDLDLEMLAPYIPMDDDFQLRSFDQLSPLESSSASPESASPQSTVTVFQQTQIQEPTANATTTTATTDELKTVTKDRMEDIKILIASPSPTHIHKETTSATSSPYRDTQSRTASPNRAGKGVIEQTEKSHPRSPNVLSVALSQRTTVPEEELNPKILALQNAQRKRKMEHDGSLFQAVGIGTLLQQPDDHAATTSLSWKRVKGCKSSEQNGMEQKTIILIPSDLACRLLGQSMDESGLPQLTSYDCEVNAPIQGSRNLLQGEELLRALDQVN

outcome, inactive:
O=C1O[C@@H]2[C@@H](O)[C@H](O)O[C@@H]2[C@H]1O
CCCCCC=CCC(=O)OC
Clc1cccc(Cl)n1
CCCCCOC(=O)CCC
Cc1cc(C2(c3cc(C)c(O)cc3C)OS(=O)(=O)c3ccccc32)c(C)cc1O
COC(C)CCO (stereo not given)
c1ccc2[nH]ccc2c1
O=S(=O)(O)c1ccc(O)c2ncccc12
NC(=O)c1ccccc1Cl
CSc1nc(NC2CC2)nc(NC(C)(C)C)n1
COc1ccc(NC(=O)CC(C)=O)cc1
N#Cc1ccc(CC(=NNC(=O)Nc2ccc(OC(F)(F)F)cc2)c2cccc(C(F)(F)F)c2)cc1
Cc1ccc(C(=O)O)o1
CC(C)[C@H]1CC[C@@H](C)CC1=O
Cc1ccc2ccccc2n1
CC(O)C(C)O (stereo not given)
CCCCCCOC(=O)CC
O=c1[nH]c(=O)n([C@H]2CCCO2)cc1F
S=C(S)NCCNC(=S)S
CCCCCC(CO)CCC (stereo not given)
O=C(O)CCCCCCCCCCC(=O)O
CCCCOCCOCCOCCOCCO
CC(C)C(C)(C)C(C)(C)C(C)(C)S
O=S(=O)(O)NC1CCCCC1
CN(C)c1ccc(O)c2c1C[C@H]1C[C@H]3[C@H](N(C)C)C(=O)C(C(N)=O)=C(O)[C@@]3(O)C(=O)C1=C2O
CN(C)CCCN
OCC(CO)(CO)COCC(CO)(CO)CO
CCN(CC)c1ccc(C(=C2C=CC(=[N+](CC)CC)C=C2)c2ccc(S(=O)(=O)O)cc2S(=O)(=O)[O-])cc1
CCCCCCOC(=O)CCCCC
O=C=NC1CCC(CC2CCC(N=C=O)CC2)CC1 (stereo not given)
CC(=O)O[C@H](CC(=O)[O-])C[N+](C)(C)C
CC(=O)O[C@]1(C(C)=O)CC[C@H]2[C@@H]3C[C@H](C)C4=CC(=O)CC[C@]4(C)[C@H]3CC[C@@]21C
CCCCCCCCCCCCCCCCCC(=O)OCC(CC)CCCC (stereo not given)
CC(C)(C)c1cc(CCC(=O)NN)cc(C(C)(C)C)c1O
C=CC(=O)OCC(O)COc1ccccc1 (stereo not given)
CC(=O)OCCC(C)CC(C)(C)C (stereo not given)
CC(=O)Nc1ccc(CC(=O)O)cc1
OC1C(O)C(O)C(O)C(O)C1O (stereo not given)

AC50, active:
CC1(C)[C@@H]2CC[C@@]1(C)[C@H](O)C2 100 µM
CCCOCC(C)O (stereo not given) 24.8 µM
